Assay results taken from PubChem BioAssay (NCATS).
Unmarked numbers belong to inactive results. Records with an inconclusive call do not appear. Active and inactive are the calls of the source. Unless noted, calls follow the shape of the dose curve; as a rule, active = well fitted curve in the direction sought with a large enough effect; inconclusive = small, poorly fitted or top-dose-only effect, or another doubt; inactive = no such curve, though single readings can be large; an effect the other way counts as inactive or inconclusive.

Key:
[1] = molecular target: Lysosomal acid glucosylceramidase (Homo sapiens) (UniProt P04062); test: Glucocerebrosidase-p2 (AID 348; in the data active = potency below about 10 µM; also: potency is read from the fitted curve at half-maximal effect); settings: purified GBA, blue fluorogenic substrate, 40 min
Method in brief: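 Compounds titrated from 0.6 nM upwards against 0.2 nM enzyme in pH 5.9 citric acid/KH2PO4, taurocholate, tween-20; blue fluorogenic substrate 80 uM, 40 min room temperature, stopped and read Ex 365/Em 440 for AC50.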

[2] = AP1 Signaling Pathway (AID 357; active = well fitted curve in either direction with a large enough effect, not every such curve was filed as active;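 also: ME-180 reporter cells stimulated with EGF at its EC50 level; % is scaled to controls: 0 for no effect and ±100 for the full control effect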); settings: ME-180 AP-1-bla reporter, EGF-induced, beta-lactamase ratio, 5 h; at 7.69 µM (top of the series) unless noted
Method in brief: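 Titration-series screen for positive or negative modulators of EC50 EGF-induced signaling in ME-180 cells carrying an AP-1-driven beta-lactamase reporter. After 5 hours at 37 degrees Celsius, CCF4 460nm/530nm emission ratio gave %Activity; AC50 values derived.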

[3] = molecular target: Cytochrome P450 1A2 (Homo sapiens) (UniProt P05177); test: p450-cyp1a2 (AID 410; calls by dose curve; also: potency is read from the fitted curve at half-maximal effect); settings: recombinant CYP1A2, luciferin-ME demethylation, luminescence; series mostly up to 57 µM
Method in brief: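 Luminescent readout of luciferin formed from Luciferin-ME by human CYP1A2; data normalized against complete inhibition by 57 uM furafylline. Enzyme 20nM, substrate 100uM at Km, 100mM KPO4 buffer, 60 min reaction at room temperature.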

[4] = Stat Signaling Pathway (AID 446; active = well fitted curve in either direction with a large enough effect, not every such curve was filed as active;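 also: ME-180 cervical cancer cells given 40 pM IL-6 alongside compound; SIE-controlled beta-lactamase reporter measured as 460/530 nm FRET emission ratio; % is scaled to controls: 0 for no effect and ±100 for the full control effect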); settings: ME-180 SIE beta-lactamase reporter, IL-6 stimulated, 5 h; at 7.69 µM (top of the series) unless noted
Method in brief: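 Screening format detects activators and inhibitors alike: ME-180 SIE-bla cells stimulated at 40 pM IL-6 for 5 hrs with compound, then dual-emission beta-lactamase read at 405 nm excitation.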

[5] = molecular target: Glucocorticoid receptor (Homo sapiens) (UniProt P04150); test: GR-GFP Redistribution (AID 450;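 active = compounds whose dose series gives a full or clear partial fitted curve of increased nuclear translocation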; also: potency is read from the fitted curve at half-maximal effect); settings: U2OS GR-GFP nuclear translocation, laser cytometry, 2 h
[6] = molecular target: Glucocorticoid receptor (Homo sapiens) (UniProt P04150); test: GR-EFC Redistribution (AID 451; calls by dose curve; also: potency is read from the fitted curve at half-maximal effect); settings: CHO-K1 GR-EFC translocation, beta-gal luminescence, 2 h
Method in brief: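 Translocation of GR-ED fusion to nuclear EA restores b-gal, read by luminescence after 1 h room-temperature detection. Engineered CHO-K1 biosensor cells, 1,000/well, exposed 2 h at 37 C to titrations up to 46 uM final.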

[7] = molecular target: Mitogen-activated protein kinase 10 (Mus musculus) (UniProt Q61831); test: JNK3 AlphaScreen Assay (AID 530; active = well fitted curve in either direction with a large enough effect, not every such curve was filed as active;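 also: kinase came from lysate of stimulated human HepG2 cells; signal reports phosphorylation of biotinylated GST-cJun 1-79 at Ser73 with 10 µM ATP; % is scaled to controls: 0 for no effect and ±100 for the full control effect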); settings: JNK3 lysate, c-Jun phosphorylation; series mostly up to 57.1 µM
Method in brief: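 Compound titrations were preincubated 15 minutes at room temperature with substrate, antibody and pre-activated JNK3-containing HepG2 lysate. Reactions were started with 10 uM ATP and stopped with EDTA-containing bead buffer for AlphaScreen detection.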

[8] = molecular target: 3',5'-cyclic-AMP phosphodiesterase 4B (Homo sapiens) (UniProt Q07343); test: qHTS Assay for Inhibitors of PDE-IV (AID 607; active = well fitted activation curve with a large enough effect in the main read-out, with a control signal flat, not every such curve was filed as active; also: % of control where 0% means no effect); settings: HEK293 ACTOne CNG channel cells, membrane potential fluorescence; series mostly up to 22.9 µM
Method in brief: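 The readout is membrane depolarisation from a cAMP-sensing CNG channel, detected with a potential dye at ex 535/em 590. Cells were HEK293-derived (endogenous PDE-IV) at 1000 cells/well, titrated up to 22.9 uM final.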

[9] = molecular target: Cytochrome P450 3A4 (Homo sapiens) (UniProt P08684); test: qHTS Assay for Activators of Cytochrome P450 3A4 (AID 885); settings: recombinant CYP3A4, Luciferin-PPXE luminescence, 60 min; series mostly up to 57.1 µM; also: nearly all actives have a fitted effect of over 65% in size
Method in brief: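 Steps: enzyme/substrate mix dispensed; compound added, 10 min RT; NADPH regeneration solution added, 60 min RT; luciferin detection buffer stops reaction; 20 min later luminescence measured.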

[10] = molecular target: Dual specificity protein kinase CLK4 (Homo sapiens) (UniProt Q9HAZ1); test: qHTS Assay for Inhibitors of CDC-like Kinase 4 (Kinase-Glo Assay) (AID 1770); settings: recombinant Clk4, Kinase-Glo ATP depletion luminescence; series mostly up to 66.7 µM; also: nearly all actives have a fitted effect of over 65% in size; also: potency is read from the fitted curve at half-maximal effect
Method in brief: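 Recombinant human Clk4 (25 nM) phosphorylated RS repeat peptide (100 uM) with 1 uM ATP in Tris pH 7.5/MgCl2/EGTA/DTT/Triton buffer for 4.5 h at room temperature. Residual ATP was quantified by Kinase-Glo luciferase luminescence.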

[11] = molecular target: Dual specificity protein kinase CLK4 (Homo sapiens) (UniProt Q9HAZ1); test: qHTS Assay for Inhibitors of CDC-like Kinase 4 (ADP-Glo Assay) (AID 1771); settings: recombinant CLK4, ADP-Glo luminescence; series mostly up to 80 µM; also: nearly all actives have a fitted effect of over 70% in size; also: potency is read from the fitted curve at half-maximal effect
Method in brief: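 Luminescence from ADP-Glo reports ADP produced by 25 nM Clk4 acting on 100 uM RS repeat peptide with 1 uM ATP over 1 hr at room temperature; residual ATP is depleted before ADP is converted to ATP for detection.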

[12] = molecular target: Dual specificity protein kinase CLK4 (Homo sapiens) (UniProt Q9HAZ1); test: qHTS Assay for Inhibitors of CDC-like Kinase 4 (ADP-FP Assay) (AID 1795); settings: Transcreener ADP fluorescence polarization; series mostly up to 50 µM; also: nearly all actives have a fitted effect of over 60% in size; also: potency is read from the fitted curve at half-maximal effect
Method in brief: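 Recombinant human Clk4 (6.25 nM) phosphorylated RS repeat peptide (100 uM) with 1 uM ATP in Tris pH 7.5/MgCl2/EGTA/DTT/Triton buffer for one hour. ADP was quantified by Transcreener competitive fluorescence polarization against an ADP calibration curve.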

[13] = molecular target: Ubiquitin carboxyl-terminal hydrolase 1 (Homo sapiens) (UniProt O94782); test: Inhibitors of USP1/UAF1: Pilot qHTS (AID 504865); settings: purified USP1/UAF1, Ub-rhodamine cleavage fluorescence; series mostly up to 54.9 µM;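 also: rhodamine fluorescence freed from ubiquitin-rhodamine substrate followed over time; top concentration of the series differs between compounds; % is scaled to controls: 0 for no effect and ±100 for the full control effect; nearly all actives have a fitted effect of over 35% in size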
Method in brief: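 USP1/UAF1 complex (1nM) preincubated with compound 15 min at room temperature, then Ub-Rho substrate (150nM final) added. Fluorescence read kinetically at 480/540 nm, 6 reads every 60 seconds. Buffer: 50mM HEPES pH 7.8, 0.5mM EDTA, 0.1 mg/ml BSA, 1mM TCEP, 0.01% Tween-20.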

[14] = Primary qHTS for small molecule stabilizers of the endoplasmic reticulum resident proteome: Secreted ER Calcium Modulated Protein (SERCaMP) assay (AID 1508630); settings: SH-SY5Y GLuc-SERCaMP (Gaussia luciferase released on ER calcium loss) secretion, thapsigargin, luminescence; series mostly up to 38.4 µM; also: % is scaled to controls: 0 for no effect and ±100 for the full control effect
Method in brief: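 GLuc-SERCaMP-expressing SH-SY5Y cells, pretreated 16 h with compound, are challenged with thapsigargin to empty ER calcium stores; after 4 h, coelenterazine is added directly to the medium and luminescence is imaged.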

[15] = molecular target: Cytochrome P450 3A4 (Homo sapiens) (UniProt P08684); test: qHTS Assay for Inhibitors and Substrates of Cytochrome P450 3A4 (AID 884); settings: recombinant CYP3A4, Luciferin-PPXE luminescence; series mostly up to 57.1 µM; also: potency is read from the fitted curve at half-maximal effect; nearly all actives have a fitted effect of over 50% in size
Method in brief: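 20 nM human CYP3A4 with 25 uM Luciferin-PPXE (at KM) in 200 mM KPO4, preincubated 10 min with compound; NADPH regeneration started a 60 min RT reaction. Luciferin detected by luminescence, normalized to 57 uM ketoconazole as full inhibition.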

[16] = molecular target: Cytochrome P450 2D6 (Homo sapiens) (UniProt P10635); test: qHTS Assay for Inhibitors and Substrates of Cytochrome P450 2D6 (AID 891); settings: recombinant CYP2D6, luciferin-ME EGE luminescence; series mostly up to 57.1 µM; also: potency is read from the fitted curve at half-maximal effect; nearly all actives have a fitted effect of over 60% in size
Method in brief: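 Human CYP2D6 (5 nM) with 30 uM Luciferin-ME EGE (at Km) in 100 mM KPO4, compound preincubated 10 min, then NADPH regeneration system for 60 min at room temperature. Luciferin read by luminescence; normalized to 1.43 uM quinidine.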

[17] = qHTS Assay for Identification of Small Molecule Agonists for Hypoxia Response Element Signaling Pathway (AID 914; active = well fitted activation curve with a large enough effect in the signal ratio, with a control signal flat, not every such curve was filed as active; the % refers to the signal ratio; also: % of control where 0% means no effect); settings: ME-180 (cervical carcinoma) HRE-bla reporter, beta-lactamase ratio, CoCl2, 17 h; activation: active compounds read high
Method in brief: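 Reporter activity (beta-lactamase, CCF4 460nm/530nm ratio) in HRE-bla ME-180 cells is recorded after 17 h compound exposure with EC50 CoCl2 at 37 degrees Celsius. AC50 values come from titration data.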

[18] = NFAT Signaling Pathway (AID 444; active = well fitted curve in either direction with a large enough effect, not every such curve was filed as active); settings: Jurkat NFAT-bla M1, carbachol, beta-lactamase ratio, 5 h; at 7.69 µM (top of the series) unless noted
Method in brief: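 Read-out: CCF4 FRET ratio (460 nm/530 nm) after 1 h RT dye loading, used for %activity and AC50 from titration series. Cells: Jurkat NFAT-β-lactamase/M1 line, treated with compound plus 1 uM carbachol for 5 h, 37 °C.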

Cytochrome P450 1A2 (Homo sapiens), sequence (P05177 whole entry, looked up): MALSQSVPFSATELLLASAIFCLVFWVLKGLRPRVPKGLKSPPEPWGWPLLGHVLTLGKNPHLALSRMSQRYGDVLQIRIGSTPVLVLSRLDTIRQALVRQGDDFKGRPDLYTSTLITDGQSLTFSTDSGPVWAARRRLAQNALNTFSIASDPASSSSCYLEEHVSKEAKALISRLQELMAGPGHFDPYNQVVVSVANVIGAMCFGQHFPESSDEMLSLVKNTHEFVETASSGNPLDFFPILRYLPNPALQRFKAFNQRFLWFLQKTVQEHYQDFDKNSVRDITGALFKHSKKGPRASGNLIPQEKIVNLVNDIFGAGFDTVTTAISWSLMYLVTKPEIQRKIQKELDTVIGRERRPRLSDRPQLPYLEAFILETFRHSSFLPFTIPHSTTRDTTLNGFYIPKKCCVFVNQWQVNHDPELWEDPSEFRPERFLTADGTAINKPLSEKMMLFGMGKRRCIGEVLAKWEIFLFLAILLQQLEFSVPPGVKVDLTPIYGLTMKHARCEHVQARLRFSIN
Ubiquitin carboxyl-terminal hydrolase 1 (Homo sapiens), sequence (O94782 whole entry, looked up): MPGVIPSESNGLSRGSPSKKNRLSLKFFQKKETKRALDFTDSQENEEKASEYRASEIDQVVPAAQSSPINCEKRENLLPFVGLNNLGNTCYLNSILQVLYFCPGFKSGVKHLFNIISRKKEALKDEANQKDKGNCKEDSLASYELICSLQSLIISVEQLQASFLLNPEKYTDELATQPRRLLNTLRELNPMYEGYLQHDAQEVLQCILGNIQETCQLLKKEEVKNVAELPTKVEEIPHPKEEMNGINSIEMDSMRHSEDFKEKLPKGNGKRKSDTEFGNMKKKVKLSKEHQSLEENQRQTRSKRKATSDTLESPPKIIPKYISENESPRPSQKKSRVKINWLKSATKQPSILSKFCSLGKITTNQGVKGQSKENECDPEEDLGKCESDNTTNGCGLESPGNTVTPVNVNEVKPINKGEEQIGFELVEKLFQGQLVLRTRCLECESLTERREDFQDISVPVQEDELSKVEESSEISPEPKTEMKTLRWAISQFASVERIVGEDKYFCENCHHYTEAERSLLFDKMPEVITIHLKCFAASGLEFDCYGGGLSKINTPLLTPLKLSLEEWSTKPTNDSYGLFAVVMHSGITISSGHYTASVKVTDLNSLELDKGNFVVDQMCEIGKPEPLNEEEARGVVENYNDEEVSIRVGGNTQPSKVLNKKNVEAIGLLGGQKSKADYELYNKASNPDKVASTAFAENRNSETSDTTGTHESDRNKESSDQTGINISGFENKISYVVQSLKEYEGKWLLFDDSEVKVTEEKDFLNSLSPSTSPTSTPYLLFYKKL
3',5'-cyclic-AMP phosphodiesterase 4B (Homo sapiens), sequence (Q07343 whole entry, looked up): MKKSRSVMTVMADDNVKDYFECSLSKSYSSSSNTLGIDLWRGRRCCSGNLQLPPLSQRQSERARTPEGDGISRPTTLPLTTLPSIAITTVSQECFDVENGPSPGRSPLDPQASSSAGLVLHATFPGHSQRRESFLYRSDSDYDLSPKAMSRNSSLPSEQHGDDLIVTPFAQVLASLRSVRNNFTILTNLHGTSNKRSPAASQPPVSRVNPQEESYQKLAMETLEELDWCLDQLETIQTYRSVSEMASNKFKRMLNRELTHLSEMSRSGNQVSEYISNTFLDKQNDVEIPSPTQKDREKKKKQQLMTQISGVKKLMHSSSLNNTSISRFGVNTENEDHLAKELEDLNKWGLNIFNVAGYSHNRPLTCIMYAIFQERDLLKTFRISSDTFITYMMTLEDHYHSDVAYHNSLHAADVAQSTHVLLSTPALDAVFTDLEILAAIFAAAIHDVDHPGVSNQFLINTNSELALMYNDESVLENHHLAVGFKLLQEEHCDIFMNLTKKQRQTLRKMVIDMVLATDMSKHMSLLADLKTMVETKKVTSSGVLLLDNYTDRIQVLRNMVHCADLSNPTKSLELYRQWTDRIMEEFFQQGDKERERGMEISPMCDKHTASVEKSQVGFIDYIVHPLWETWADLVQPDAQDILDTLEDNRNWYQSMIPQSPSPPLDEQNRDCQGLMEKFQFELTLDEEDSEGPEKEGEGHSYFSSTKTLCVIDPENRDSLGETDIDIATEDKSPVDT
Cytochrome P450 2D6 (Homo sapiens), sequence (P10635 whole entry, looked up): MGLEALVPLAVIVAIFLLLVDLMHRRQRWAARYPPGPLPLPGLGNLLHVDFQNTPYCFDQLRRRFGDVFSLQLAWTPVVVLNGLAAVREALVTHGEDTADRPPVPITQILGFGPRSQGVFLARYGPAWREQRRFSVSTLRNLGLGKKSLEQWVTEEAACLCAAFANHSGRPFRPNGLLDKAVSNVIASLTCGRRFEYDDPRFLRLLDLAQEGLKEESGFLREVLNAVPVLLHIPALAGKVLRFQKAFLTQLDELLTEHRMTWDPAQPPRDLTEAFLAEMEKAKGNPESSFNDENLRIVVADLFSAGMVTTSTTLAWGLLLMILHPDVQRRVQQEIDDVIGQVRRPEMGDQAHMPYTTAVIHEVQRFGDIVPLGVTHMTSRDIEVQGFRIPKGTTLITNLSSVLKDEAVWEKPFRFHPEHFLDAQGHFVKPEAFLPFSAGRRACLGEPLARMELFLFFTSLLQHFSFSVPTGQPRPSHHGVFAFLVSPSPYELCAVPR
Dual specificity protein kinase CLK4 (Homo sapiens), sequence (Q9HAZ1 whole entry, looked up): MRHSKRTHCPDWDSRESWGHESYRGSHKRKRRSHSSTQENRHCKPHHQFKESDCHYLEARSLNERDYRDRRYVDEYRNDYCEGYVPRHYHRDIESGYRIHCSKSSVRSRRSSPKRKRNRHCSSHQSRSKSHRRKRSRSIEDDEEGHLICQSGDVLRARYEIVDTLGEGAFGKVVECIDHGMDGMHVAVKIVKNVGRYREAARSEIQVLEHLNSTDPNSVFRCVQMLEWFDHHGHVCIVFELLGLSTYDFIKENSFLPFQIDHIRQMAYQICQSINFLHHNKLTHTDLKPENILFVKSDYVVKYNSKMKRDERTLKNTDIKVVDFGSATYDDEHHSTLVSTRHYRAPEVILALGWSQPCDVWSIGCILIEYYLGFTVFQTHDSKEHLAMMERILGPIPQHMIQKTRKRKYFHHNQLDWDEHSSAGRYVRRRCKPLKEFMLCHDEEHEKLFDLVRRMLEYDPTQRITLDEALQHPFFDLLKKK
Cytochrome P450 3A4 (Homo sapiens), sequence (P08684 whole entry, looked up): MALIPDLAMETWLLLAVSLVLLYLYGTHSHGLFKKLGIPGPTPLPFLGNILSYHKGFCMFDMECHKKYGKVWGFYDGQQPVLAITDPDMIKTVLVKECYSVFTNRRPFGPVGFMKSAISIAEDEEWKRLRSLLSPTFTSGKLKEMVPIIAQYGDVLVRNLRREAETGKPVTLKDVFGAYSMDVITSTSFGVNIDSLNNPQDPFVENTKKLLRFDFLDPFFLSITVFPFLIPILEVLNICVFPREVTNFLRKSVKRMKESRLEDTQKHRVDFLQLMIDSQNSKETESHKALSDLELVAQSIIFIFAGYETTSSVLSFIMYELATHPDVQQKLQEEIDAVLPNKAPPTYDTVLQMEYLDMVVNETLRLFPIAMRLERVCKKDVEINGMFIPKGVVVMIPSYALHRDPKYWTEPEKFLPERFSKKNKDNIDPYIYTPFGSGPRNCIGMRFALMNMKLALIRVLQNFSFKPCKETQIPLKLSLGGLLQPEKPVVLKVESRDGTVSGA
Lysosomal acid glucosylceramidase (Homo sapiens), sequence (P04062 whole entry, looked up): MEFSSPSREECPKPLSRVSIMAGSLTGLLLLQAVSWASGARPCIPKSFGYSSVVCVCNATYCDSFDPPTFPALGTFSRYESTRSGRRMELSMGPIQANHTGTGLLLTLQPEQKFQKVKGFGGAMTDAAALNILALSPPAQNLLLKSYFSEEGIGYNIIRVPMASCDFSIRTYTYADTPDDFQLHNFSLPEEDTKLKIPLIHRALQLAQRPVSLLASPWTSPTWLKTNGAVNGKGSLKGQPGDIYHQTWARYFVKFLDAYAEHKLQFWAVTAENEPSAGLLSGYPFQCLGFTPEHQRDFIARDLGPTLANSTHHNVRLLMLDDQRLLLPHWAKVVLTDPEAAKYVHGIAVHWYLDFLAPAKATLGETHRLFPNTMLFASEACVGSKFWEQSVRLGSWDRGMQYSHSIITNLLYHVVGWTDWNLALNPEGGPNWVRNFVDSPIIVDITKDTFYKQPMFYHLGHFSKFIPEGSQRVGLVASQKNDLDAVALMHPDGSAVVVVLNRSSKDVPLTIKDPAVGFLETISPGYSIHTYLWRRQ
Glucocorticoid receptor (Homo sapiens), sequence (P04150 whole entry, looked up, the tested form may be a part): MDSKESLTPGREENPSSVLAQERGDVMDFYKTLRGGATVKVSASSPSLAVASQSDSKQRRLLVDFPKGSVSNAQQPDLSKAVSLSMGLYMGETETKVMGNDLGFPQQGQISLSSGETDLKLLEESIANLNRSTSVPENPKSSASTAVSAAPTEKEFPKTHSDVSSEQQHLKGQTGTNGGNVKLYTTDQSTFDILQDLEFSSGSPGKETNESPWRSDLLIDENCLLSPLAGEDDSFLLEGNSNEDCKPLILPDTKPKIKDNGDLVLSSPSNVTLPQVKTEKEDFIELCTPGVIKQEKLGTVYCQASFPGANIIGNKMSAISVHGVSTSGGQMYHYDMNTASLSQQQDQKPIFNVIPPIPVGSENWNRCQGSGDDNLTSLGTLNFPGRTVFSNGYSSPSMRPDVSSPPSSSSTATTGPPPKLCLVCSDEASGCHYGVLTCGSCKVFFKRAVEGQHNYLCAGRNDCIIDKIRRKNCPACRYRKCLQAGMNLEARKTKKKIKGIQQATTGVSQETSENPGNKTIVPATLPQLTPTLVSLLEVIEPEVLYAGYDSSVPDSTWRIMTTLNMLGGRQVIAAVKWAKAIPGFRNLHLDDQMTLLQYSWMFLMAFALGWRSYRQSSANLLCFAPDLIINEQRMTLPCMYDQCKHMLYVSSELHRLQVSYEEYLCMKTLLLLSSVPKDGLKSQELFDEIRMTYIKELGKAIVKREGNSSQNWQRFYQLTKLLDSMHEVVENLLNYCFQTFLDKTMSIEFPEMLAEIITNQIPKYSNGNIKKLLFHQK

Structure (SMILES) | Potency [1] | activity change, negative = inhibition [2] [%] | Potency [3] | activity, negative = inhibition [4] [%] | Potency [5] [µM] | Potency [6] [µM] | Potency [7] | Potency [8] | Potency [9] | Potency [10] | Potency [11] | Potency [12] | Potency [13] | outcome [14] | Potency [15] | Potency [16] | activation [17] [%] | activity change, negative = inhibition [18] [%]
Cc1noc(C)c1-c1ccc2ncnc(NCCN3CCOCC3)c2c1 | > 11.4 µM | 1.93 | 15.8 µM (active) | -22.6 | > 46 | > 46 | inactive | inactive | inactive | 8.91 µM (active) | 6.31 µM (active) | 8.91 µM (active) | inactive | inactive |  |  |  | 
Cc1cccc(CNc2ncncc2-c2ccccc2Cl)c1 | > 11.4 µM | -12.3 | 3.16 µM (active) | -14.1 | > 46 | > 46 | inactive |  | inactive | inactive | inactive | inactive | inactive | inactive | 0.199 µM (active) | 2 µM (active) | -10.3 | 
COc1ccc(CNc2ccnc(-c3ccccc3OC)n2)c(OC)c1 | > 11.4 µM | 3.33 | 5.01 µM (active) | 1.07 | > 46 | > 46 | inactive |  | inactive | inactive | inactive | inactive |  | inactive | 6.31 µM (active) | 3.98 µM (active) |  | -9.22
COc1ccccc1-c1cncnc1NCc1cnc(C)cn1 | > 11.4 µM | -7.64 | 20 µM (active) | 4.26 |  | > 46 | inactive | inactive | inactive | inactive | inactive | inactive | inactive | inactive | 1.26 µM (active) |  |  | 2.58
N#Cc1cccc(-c2nccc(NCc3ccccc3)n2)c1 | > 11.4 µM | -20.8 | 0.501 µM (active) | -6.24 | > 46 | > 46 | inactive |  | inactive | 14.1 µM (active) | 14.1 µM (active) | 15.8 µM (active) |  | inactive |  | 7.94 µM (active) |  | 13.6
CNc1nc(-c2ccccc2C)nc2ccccc12 | 8.72 µM (active) | 8.12 | 0.501 µM (active) | 9 |  | > 46 |  | inactive | inactive | 12.6 µM (active) | 12.6 µM (active) | 14.1 µM (active) | inactive | inactive |  |  |  | 3.1
COc1ccccc1CNc1nc(-c2ccccc2OC)nc2ccccc12 | > 11.4 µM | 6.17 |  | -10.4 | > 46 | > 46 |  |  |  | inactive | inactive | inactive |  | inactive |  |  |  | -24.7
c1cncc(CNc2ncncc2-c2ccoc2)c1 | > 11.4 µM | 2.19 |  | -4.52 | > 46 | > 46 | inactive | inactive |  | inactive | inactive | inactive | inactive | inactive |  |  |  | 7.14
Cn1cc(-c2nc3cnc(OCc4ccccc4)nc3n(CCC#N)c2=O)c2ccccc21 | > 11.4 µM | 3.51 |  | 27.1 | > 46 | > 46 | inactive | inactive |  | inactive | inactive | inactive | inactive | inactive |  |  |  | 9.29
COc1cccc(Cn2c(=O)c(-c3cc(F)cc(F)c3)nc3cncnc32)c1 | > 11.4 µM | 0.277 |  | -1.76 | > 9.22 | > 46 |  |  |  | inactive | inactive | inactive | inactive | inactive |  |  |  | 0.731
COc1ccc(Oc2ncc3ncc(=O)n(-c4ccc(OC)cc4)c3n2)cc1 | > 11.4 µM | -24.9 |  | -13.9 | > 9.22 | > 46 | inactive | inactive |  | 2.82 µM (active) | 2 µM (active) | 4.47 µM (active) | inactive | inactive |  |  |  | -12.3
COc1ccc(-c2nc3cncnc3n(-c3ccccc3)c2=O)cc1 | > 11.4 µM | -9.87 |  | -2.81 | > 9.22 | > 46 | inactive |  |  | inactive | inactive | inactive | inactive | inactive |  |  |  | -10.5
Cc1noc(C)c1-c1cncnc1-n1ccnc1 | > 11.4 µM | 0.604 |  | 12.7 | > 46 | > 46 | inactive | inactive |  | inactive | inactive | inactive | inactive | inactive |  |  |  | -5.32
